Reference: the supplement of paper PMC12282887
± gives the standard deviation of the averaged measurements.

Key:
Assay in all cases: promoter activity interaction Z-score (Lux/OD deviation from empty-vector control); higher = stronger promoter induction by the compound
[1] = tested on: E. coli BW25113 acrABp lux reporter
How it was run: (§1)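 At 37°C, E. coli BW25113 reporter cultures in 40 µl LB Lennox in 384-well plates were read for OD600 and luminescence every 30 min for 12 h. Windows were 0–8 h for wild type and 1–9 h for deletion strains, and wells under 10% of the median growth value were removed. The score is the Z-transformed residual of growth-normalised luminescence against a control fit.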

[2] = tested on: E. coli BW25113 micFp lux reporter
How it was run: as §1

[3] = tested on: E. coli BW25113 ompFp lux reporter
How it was run: as §1

[4] = tested on: E. coli BW25113 robp lux reporter
How it was run: as §1

[5] = tested on: E. coli BW25113 soxSp lux reporter
How it was run: as §1

[6] = tested on: E. coli BW25113 tolCp lux reporter
How it was run: as §1

[7] = 13.5 µg/ml, genetic background: wild type
[8] = 13.5 µg/ml, genetic background: ΔmarA
[9] = 13.5 µg/ml, genetic background: Δrob
[10] = 13.5 µg/ml, genetic background: ΔsoxS
[11] = 26.9 µg/ml, genetic background: wild type
[12] = 26.9 µg/ml, genetic background: ΔmarA
[13] = 26.9 µg/ml, genetic background: Δrob
[14] = 26.9 µg/ml, genetic background: ΔsoxS
[15] = 53.9 µg/ml, genetic background: wild type
[16] = 53.9 µg/ml, genetic background: ΔmarA
[17] = 53.9 µg/ml, genetic background: Δrob
[18] = 53.9 µg/ml, genetic background: ΔsoxS
[19] = 107.7 µg/ml, genetic background: wild type
[20] = 107.7 µg/ml, genetic background: ΔmarA
[21] = 107.7 µg/ml, genetic background: Δrob
[22] = 107.7 µg/ml, genetic background: ΔsoxS

CC(=O)O[C@H]1C[C@@]2(C)[C@@H](C[C@@H](O)[C@H]3[C@@]4(C)CC[C@@H](O)[C@@H](C)[C@@H]4CC[C@@]32C)/C1=C(\CCC=C(C)C)C(=O)O [Fusidic acid]
promoter activity interaction Z-score [1, 7]: -0.2451 ± 0.00049
promoter activity interaction Z-score [1, 8]: 0.318 ± 0.51
promoter activity interaction Z-score [1, 9]: 0.252 ± 0.008
promoter activity interaction Z-score [1, 10]: 0.129 ± 0.4
promoter activity interaction Z-score [1, 11]: 0.0211 ± 0.13
promoter activity interaction Z-score [1, 12]: 0.239 ± 0.78
promoter activity interaction Z-score [1, 13]: 0.206 ± 0.18
promoter activity interaction Z-score [1, 14]: 0.227 ± 0.21
promoter activity interaction Z-score [1, 15]: 0.215 ± 0.26
promoter activity interaction Z-score [1, 16]: -0.794 ± 0.83
promoter activity interaction Z-score [1, 17]: 0.292 ± 0.025
promoter activity interaction Z-score [1, 18]: 0.624 ± 0.086
promoter activity interaction Z-score [1, 19]: 0.448 ± 0.38
promoter activity interaction Z-score [1, 20]: -0.757 ± 0.87
promoter activity interaction Z-score [1, 21]: 0.221 ± 0.22
promoter activity interaction Z-score [1, 22]: 0.66 ± 0.14
promoter activity interaction Z-score [2, 7]: -0.214 ± 0.048
promoter activity interaction Z-score [2, 8]: -0.0141 ± 0.037
promoter activity interaction Z-score [2, 9]: -0.006 ± 0.044
promoter activity interaction Z-score [2, 10]: -0.317 ± 0.02
promoter activity interaction Z-score [2, 11]: -0.0316 ± 0.083
promoter activity interaction Z-score [2, 12]: 0.0308 ± 0.044
promoter activity interaction Z-score [2, 13]: 0.011 ± 0.0025
promoter activity interaction Z-score [2, 14]: -0.033 ± 0.14
promoter activity interaction Z-score [2, 15]: 0.0882 ± 0.31
promoter activity interaction Z-score [2, 16]: -0.146 ± 0.084
promoter activity interaction Z-score [2, 17]: 0.0235 ± 0.18
promoter activity interaction Z-score [2, 18]: 0.413 ± 0.28
promoter activity interaction Z-score [2, 19]: -0.681 ± 0.064
promoter activity interaction Z-score [2, 20]: -0.356 ± 0.068
promoter activity interaction Z-score [2, 21]: -0.293 ± 0.013
promoter activity interaction Z-score [2, 22]: -0.184 ± 0.18
promoter activity interaction Z-score [3, 7]: -0.312 ± 0.41
promoter activity interaction Z-score [3, 8]: 0.0814 ± 0.3
promoter activity interaction Z-score [3, 9]: 0.107 ± 0.54
promoter activity interaction Z-score [3, 10]: -0.462 ± 0.18
promoter activity interaction Z-score [3, 11]: -0.129 ± 0.58
promoter activity interaction Z-score [3, 12]: 0.219 ± 0.59
promoter activity interaction Z-score [3, 13]: 0.223 ± 0.2
promoter activity interaction Z-score [3, 14]: -0.211 ± 0.02
promoter activity interaction Z-score [3, 15]: -0.237 ± 0.057
promoter activity interaction Z-score [3, 16]: -0.149 ± 0.12
promoter activity interaction Z-score [3, 17]: -0.602 ± 0.36
promoter activity interaction Z-score [3, 18]: -0.00876 ± 0.4
promoter activity interaction Z-score [3, 19]: -1.9 ± 0.91
promoter activity interaction Z-score [3, 20]: -1.77 ± 0.15
promoter activity interaction Z-score [3, 21]: -2.39 ± 0.61
promoter activity interaction Z-score [3, 22]: -1.36 ± 0.43
promoter activity interaction Z-score [4, 7]: -0.978 ± 0.39
promoter activity interaction Z-score [4, 8]: -0.301 ± 0.26
promoter activity interaction Z-score [4, 9]: 0.242 ± 0.41
promoter activity interaction Z-score [4, 10]: -0.23 ± 0.61
promoter activity interaction Z-score [4, 11]: -0.593 ± 0.31
promoter activity interaction Z-score [4, 12]: -0.113 ± 0.0094
promoter activity interaction Z-score [4, 13]: 0.3 ± 0.32
promoter activity interaction Z-score [4, 14]: 0.424 ± 1.6
promoter activity interaction Z-score [4, 15]: -1.1 ± 0.35
promoter activity interaction Z-score [4, 16]: -0.572 ± 0.84
promoter activity interaction Z-score [4, 17]: -0.82 ± 0.47
promoter activity interaction Z-score [4, 18]: -0.24 ± 0.27
promoter activity interaction Z-score [4, 19]: -2.27 ± 0.22
promoter activity interaction Z-score [4, 20]: -1.34 ± 0.73
promoter activity interaction Z-score [4, 21]: -1.46 ± 0.021
promoter activity interaction Z-score [4, 22]: -1.76 ± 0.91
promoter activity interaction Z-score [5, 7]: -0.189 ± 0.017
promoter activity interaction Z-score [5, 8]: 0.127 ± 0.11
promoter activity interaction Z-score [5, 9]: 0.138 ± 0.11
promoter activity interaction Z-score [5, 10]: 0.0742 ± 0.26
promoter activity interaction Z-score [5, 11]: -0.0314 ± 0.05
promoter activity interaction Z-score [5, 12]: 0.331 ± 0.089
promoter activity interaction Z-score [5, 13]: 0.221 ± 0.14
promoter activity interaction Z-score [5, 14]: 0.0543 ± 0.37
promoter activity interaction Z-score [5, 15]: 0.0312 ± 0.095
promoter activity interaction Z-score [5, 16]: 0.0894 ± 0.086
promoter activity interaction Z-score [5, 17]: 0.0824 ± 0.045
promoter activity interaction Z-score [5, 18]: 0.2418 ± 0.00036
promoter activity interaction Z-score [5, 19]: 0.133 ± 0.093
promoter activity interaction Z-score [5, 20]: 0.303 ± 0.013
promoter activity interaction Z-score [5, 21]: 0.683 ± 0.014
promoter activity interaction Z-score [5, 22]: 1.13 ± 0.34
promoter activity interaction Z-score [6, 7]: 0.0553 ± 0.57
promoter activity interaction Z-score [6, 8]: 0.818 ± 0.39
promoter activity interaction Z-score [6, 9]: 0.166 ± 0.013
promoter activity interaction Z-score [6, 10]: 0.269 ± 0.96
promoter activity interaction Z-score [6, 11]: -0.129 ± 0.34
promoter activity interaction Z-score [6, 12]: 0.688 ± 0.72
promoter activity interaction Z-score [6, 13]: -0.187 ± 0.52
promoter activity interaction Z-score [6, 14]: 0.868 ± 0.14
promoter activity interaction Z-score [6, 15]: 0.388 ± 0.25
promoter activity interaction Z-score [6, 16]: -0.396 ± 0.26
promoter activity interaction Z-score [6, 17]: -0.151 ± 1.6
promoter activity interaction Z-score [6, 18]: -0.374 ± 0.68
promoter activity interaction Z-score [6, 19]: -1.44 ± 0.11
promoter activity interaction Z-score [6, 20]: -0.24 ± 0.18
promoter activity interaction Z-score [6, 21]: -0.656 ± 0.49
promoter activity interaction Z-score [6, 22]: 0.133 ± 0.45
